# Assay outcomes from PubChem.
# This is a sample that favours compounds with a hit; in the whole collection about 1.1% have one here.
# LANA DNA inh: inhibitors of KSHV LANA C-terminal domain DNA binding; inhibition, % at 9 µM; 0.078% of 340,000 active; MBP-C-LANA/FAM-LBS DNA binding, fluorescence polarization; AID 504423;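 active = highest replicate inhibition at or above 60% at 9 µM, even if other replicates fall short; inactive = all replicates below 60% inhibition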;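 note: 0% = neutral control wells and 100% = 4 µM acridine orange control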
# N-glyco inh: N-linked glycosylation inhibition; D54 ERlucT glycosylation luciferase reporter, 24 h; percent of 100 nM tunicamycin response; AID 588692; 0.23% of 360,000 active; reporter increase, % at 12.5 µM;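 active = mean luciferase reporter signal, scaled so untreated is 0 and the glycosylation-blocking control 100, at or above a set limit in every replicate; inconclusive = mean reaches the limit but not every replicate does; inactive = mean below the limit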;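 note: luciferase carries N-glycosylation sites so blocking glycosylation raises the light; 0% = median of neutral control wells and 100% = median of 100 nM tunicamycin wells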
# NSD2 HMT inh: NSD2 (human) methyltransferase inhibition; 0.54% of 310,000 active; NSD2 peptide methylation, AlphaScreen, 120 min; inhibition, % at 12.5 µM; AID 743445; in the data active = inhibition above about 50%
# HDAC3 inhib: blocks human histone deacetylase 3. O15379. recombinant HDAC3, fluorogenic peptide/trypsin coupled, fluorescence. inhibition, % at 8.3 µM. 0.15% of 320,000 active. AID 2718; in the data active = inhibition above about 26%, passing the limit was not always enough; inconclusive = no clear call, values can overlap the other calls
# Casp6 inh: caspase-6 (human) enzyme inhibition | P55212 | purified caspase-6, Z-VEID-R110 cleavage fluorescence | inhibition, % at 12.5 µM | 0.53% of 350,000 active | AID 686996;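 active = mean inhibition across replicates at least about 35%, with every replicate also reaching that limit, limit read from the data; inconclusive = only one of the two criteria met; inactive = neither criterion met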;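 note: 0% = median of neutral control wells and 100% = no fluorescence left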
# Keap1 Nrf2 FP: inhibitors of human Keap1-Nrf2 protein-protein interaction; 0.15% of 340,000 active; Keap1 Kelch-Nrf2 peptide fluorescence polarization, 1536-well; inhibition, % at 9.4 µM; in the data active = inhibition above about 12%; inconclusive = no clear call, values can overlap the other calls; inactive = below about 7.3%;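 note: human Keap1 Kelch domain with fluorescein labeled Nrf2 9mer peptide probe; 0% = neutral control wells and 100% = peptide positive control; higher means more block of Keap1 binding to Nrf2 peptide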
# Keap1 Kelch bind: Keap1 (human) Kelch domain binding. shares compounds with Keap1 Nrf2 FP. Keap1 Kelch thermal shift, delta Tm; stronger effect = higher value. max delta Tm, degrees C. 8% of 400 active; in the data active = max delta Tm above about 0.48 degrees C
# Dye-only ctr: dye artifact in Keap1 thermal shift counter-screen | 140 tested, under 10 active | Sypro Orange dye-only thermal melt, no protein, delta Tm; top dose 26 µM | shares compounds with Keap1 Nrf2 FP | AID 651858 | delta Tm, degrees C (no concentration beside the values);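 active = at highest dose tested, delta Tm positive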
# * hit, by the source's call; ? = inconclusive; / = no result given.
SMILES,LANA DNA inh,N-glyco inh,NSD2 HMT inh,HDAC3 inhib,Casp6 inh,Keap1 Nrf2 FP,Keap1 Kelch bind,others
COc1ccc(C=Nc2cccnc2N)cc1,14,0,3,-10,/,23*,-0.2,
CCCCCC(=O)N1CCCC1,-2,-1,-1,1,2,16*,-0.08,Dye-only ctr=-23
Cc1noc(C)c1NC(=O)N(C)C[C@H]1OCCCC[C@H](C)Oc2ccc(NS(=O)(=O)c3ccc(F)cc3)cc2C(=O)N([C@@H](C)CO)C[C@@H]1C,/,/,/,/,-2,/,/,
Cc1c(Cl)cccc1NC(=O)CSc1sc2c(O)cc(=O)[nH]c2c1C#N,1,-1,-2,7,33,-2,/,
C=CCn1c(=O)/c(=C\c2ccsc2)s/c1=C(/C#N)C(=O)NCCN1CCOCC1,21,0,/,1,/,16*,-0.17,Dye-only ctr=-22
O=C1CN(S(=O)(=O)Cc2ccccc2)C[C@@H]2[C@@H](c3ccc(C#CCC4CCCC4)cc3)[C@H](CO)N12,/,/,/,/,2,/,/,
COc1ccc(OC)c(S(=O)(=O)Nc2ccc(F)cc2)c1,3,0,11,-6,0,12*,-0.08,
NS(=O)(=O)c1cc(C(=O)NC2CCSc3ccccc32)ccc1Cl (stereo unspecified),90*,1,180*,-1,80*,20*,-0.14,Dye-only ctr=-27
COc1ccc2c(c1)OC[C@H]1[C@H]2N2C(=O)c3cc(Cl)ccc3NC(=O)[C@@]2(C)[C@H]1c1ccccc1,0,21,/,-1,/,3,/,
CCOc1cccc(C2C(C(=O)c3ccc(C)o3)=C(O)C(=O)N2c2nccs2)c1 (stereo unspecified),21,-1,0,5,/,24*,-0.09,
CNC(=S)Nc1cccc(C(=O)OC)c1,/,1,0,5,1,41*,-0.03,Dye-only ctr=-28
CN1/C(=C/C=N/n2cnnc2)C(C)(C)c2ccccc21,0,1,-2,4,/,2,/,
CC(=O)Nc1ccc(NS(=O)(=O)c2ccc3c(c2)oc(=O)n3C)cc1,14,-1,-1,3,3,19*,-0.06,
O=C(O)CCNc1ccc(NCCC(=O)O)c2c1C(=O)c1ccccc1C2=O,55,-4,56*,2,70*,13*,0.63*,Dye-only ctr=-26
COC(=O)N/N=C/c1cn(Cc2ccccc2Cl)c2ccccc12,2,-7,-2,-4,2,17*,-0.17,Dye-only ctr=-23
C[C@H](CO)N1C[C@H](C)[C@H](CN(C)CC2CC2)OCCCC[C@H](C)Oc2ccc(NC(=O)Cc3ccccc3)cc2C1=O,/,/,/,/,-1,/,/,
CN1/C(=C\C=C(/C#N)C(=O)Nc2ccc(Cl)cc2)C(C)(C)c2ccccc21,33,0,-1,1,/,14*,-0.06,
CCCCN(C(=O)c1cc(-c2ccco2)nc2ccccc12)c1c(N)n(CCC)c(=O)[nH]c1=O,5,-1,2,4,28,-6,/,
O=C(O)c1cccc(N2C(=O)c3cccc4c(Cl)ccc(c34)C2=O)c1,1,-2,5,-9,3,-4,/,
NC(=O)CC(NC(=O)Cc1cccc2ccccc12)c1ccc(NCc2ccccc2)c([N+](=O)[O-])c1 (stereo unspecified),18,0,/,-2,2,22*,-0.11,
O=C(CSCC(=O)Nc1ccccc1)N/N=C/c1c(O)ccc2ccccc12,-3,-9,0,-2,/,12*,0.09,Dye-only ctr=-27
Cc1ccc(NC(=O)/C(C#N)=C(\N)C(Cl)(Cl)Cl)nc1,34,-1,28,/,/,38*,-0.01,
CCOCCCn1c(=NC(=O)c2cccs2)c(C#N)cc2c(=O)n3ccccc3nc21,30,7,-1,-323,11,23*,-0.12,
CNC[C@H]1OCCCC[C@H](C)Oc2ccc(NC(=O)Nc3ccc(F)cc3)cc2C(=O)N([C@H](C)CO)C[C@@H]1C,/,/,/,/,0,/,/,
COc1cccc(NC(=O)CN(C)CC(=O)NCc2ccco2)c1,81*,1,-2,1,3,24*,-0.07,Dye-only ctr=-22
SMILES,LANA DNA inh,N-glyco inh,NSD2 HMT inh,HDAC3 inhib,Casp6 inh,Keap1 Nrf2 FP,Keap1 Kelch bind,others
C[C@H](CO)N1C[C@H](C)[C@@H](CN(C)C(=O)CN(C)C)Oc2ncc(C#Cc3ccccc3)cc2C1=O,/,/,/,/,-2,/,/,
Cc1ccc(-c2cnc3c(c2)C(=O)N([C@H](C)CO)C[C@H](C)[C@H](CN(C)CC2CCCC2)O3)cc1,/,/,/,/,3,/,/,
COc1ccc(N(Cc2ccccc2)S(=O)(=O)c2cccc(C(=O)Nc3ncccc3C)c2)cc1,9,-5,0,-2,-1,22*,-0.12,
Cc1cnc(NC(=O)Cc2ccc(S(=O)(=O)N3CCOCC3)s2)s1,8,2,1,2,1,13*,-0.11,
CCN1CC=C2C(C#N)=C(N)C(C#N)(C#N)C(CCc3ccccc3)C2C1 (stereo unspecified),54,3,-4,-33,/,22*,-0.04,
CC(C)C(C(=O)O)N1C(=O)/C(=C/C=C/c2ccco2)SC1=S (stereo unspecified),107*,0,/,8,/,13*,0.91*,
CC(=O)NC(c1cccc(F)c1)c1nc(-c2ccccc2C)cs1 (stereo unspecified),/,19,13,/,1,/,/,
O=C(O)[C@@H]1[C@@H](CO)[C@@H]2Cn3c(cccc3=O)[C@@H]2N1C(=O)NC1CCCC1,/,/,/,/,2,/,/,
O=C(NCCN1C(=O)S/C(=C\c2ccccc2Cl)C1=O)C1=COCCO1,1,?,-2,8,-1,2,/,
CCN(CC)C(=O)C1c2ccccc2Oc2ccccc21,77*,-1,-3,-7,1,39*,-0.12,
Nc1ccc2c3c(cccc13)C(=O)N(c1ccccc1)C2=O,19,6,-2,/,3,31*,-0.06,
O=C(CN1C(=O)NC2(CCCC2)C1=O)Nc1ccc(C(F)(F)F)cc1,-2,2,0,0,3,12*,-0.12,
Nc1cccc(N2C(=O)c3cccc4c(N)ccc(c34)C2=O)c1,88*,2,0,/,-1,17*,0.04,
COCC#Cc1cnc2c(c1)C(=O)N([C@H](C)CO)C[C@@H](C)[C@H](CN(C)C(=O)c1ccc3c(c1)OCO3)O2,/,/,/,/,-3,/,/,
C[C@H]1CN([C@@H](C)CO)S(=O)(=O)c2ccc(-c3ccncc3)cc2O[C@H]1CN(C)Cc1cccnc1,/,/,/,/,-1,/,/,
Cc1nn(-c2ccccc2Cl)c(Cl)c1/C=N/Nc1nc2ccccc2s1,4,-21,6,3,/,34*,-0.11,
CCC(C)Nc1nc(CN2CCOCC2)nc2sc3c(c12)CCC3 (stereo unspecified),4,2,2,-8,/,-5,/,
CC(C)CCN1C(=O)c2cccc3c(N)ccc(c23)C1=O,96*,0,-60,0,-4,71*,0.11,
CC1CCN(C(=O)Cn2cc(C(F)(F)F)ccc2=O)c2ccccc2S1 (stereo unspecified),21,0,0,15,70*,49*,-0.1,
O=S(=O)([O-])CCC[n+]1c(SCCCS(=O)(=O)O)sc2ccc(Cl)cc21,-1,2,4,-6,-2,21*,-0.02,Dye-only ctr=-26
